Holding throughout (test): DAPPL (digital affinity profiling via proximity ligation, sequencing); 10 mM Tris-HCl pH 7.5, 50 mM NaCl, 1 mM DTT, 4% glycerol, room temperature, 30 min; GST-TFs on glutathione beads, 16-mer random dsDNA library, 0.1% formaldehyde crosslink after washing; high values mean tight binding
One experiment deals with T1, FLI1 (Homo sapiens, UniProt Q01543 1-452).
T1 sequence: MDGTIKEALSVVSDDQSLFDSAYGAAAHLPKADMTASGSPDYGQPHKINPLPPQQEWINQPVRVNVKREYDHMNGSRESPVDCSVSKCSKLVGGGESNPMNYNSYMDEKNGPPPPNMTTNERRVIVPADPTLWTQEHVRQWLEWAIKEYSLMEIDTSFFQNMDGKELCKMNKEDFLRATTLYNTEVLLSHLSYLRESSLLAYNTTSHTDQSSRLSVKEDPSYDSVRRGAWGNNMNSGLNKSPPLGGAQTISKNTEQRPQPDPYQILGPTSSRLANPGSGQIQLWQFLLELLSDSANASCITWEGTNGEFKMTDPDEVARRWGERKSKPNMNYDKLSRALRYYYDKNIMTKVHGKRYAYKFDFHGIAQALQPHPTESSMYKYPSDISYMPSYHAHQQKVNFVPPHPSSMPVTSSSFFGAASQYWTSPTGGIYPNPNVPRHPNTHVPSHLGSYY
The settings on record: protein: recombinant; tags: N-terminal GST; dsDNA, one strand shown. The method in brief: (§1)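 In yeast, human transcription factors were expressed with a GST fusion, then pulled down on glutathione beads and given DNA barcodes. Pooled with a tag-only sample, they were exposed to 200 nmole of a 16-mer random double-stranded DNA library (Tris/NaCl/DTT/glycerol buffer, room temperature, 30 min), washed, crosslinked with 0.1% formaldehyde, proximity-ligated using BsaI/T4 ligase for 1 h at 37 °C, PCR-amplified and read on an Illumina NextSeq500. Each hexamer's frequency of reads for a factor, divided by the matching frequency for the tag-only sample, gives the binding signal.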

The target of another experiment is T2, ELK1 (Homo sapiens, UniProt P19419 1-428).
T2 sequence: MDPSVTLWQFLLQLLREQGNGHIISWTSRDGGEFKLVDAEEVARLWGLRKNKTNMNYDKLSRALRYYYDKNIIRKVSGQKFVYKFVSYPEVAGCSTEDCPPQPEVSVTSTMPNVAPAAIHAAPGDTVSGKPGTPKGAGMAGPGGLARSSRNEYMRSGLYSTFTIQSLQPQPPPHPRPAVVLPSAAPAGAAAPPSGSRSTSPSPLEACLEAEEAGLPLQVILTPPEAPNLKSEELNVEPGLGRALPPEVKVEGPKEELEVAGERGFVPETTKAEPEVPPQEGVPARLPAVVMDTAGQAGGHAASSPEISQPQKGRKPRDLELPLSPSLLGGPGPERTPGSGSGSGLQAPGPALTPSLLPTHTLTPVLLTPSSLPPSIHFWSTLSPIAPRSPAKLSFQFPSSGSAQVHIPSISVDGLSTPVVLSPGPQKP
The conditions noted are these: protein: recombinant; tags: N-terminal GST; dsDNA, one strand shown. The method in brief: as §1

Another experiment addresses T3, GABPA (Homo sapiens, UniProt Q06546 1-454).
T3 sequence: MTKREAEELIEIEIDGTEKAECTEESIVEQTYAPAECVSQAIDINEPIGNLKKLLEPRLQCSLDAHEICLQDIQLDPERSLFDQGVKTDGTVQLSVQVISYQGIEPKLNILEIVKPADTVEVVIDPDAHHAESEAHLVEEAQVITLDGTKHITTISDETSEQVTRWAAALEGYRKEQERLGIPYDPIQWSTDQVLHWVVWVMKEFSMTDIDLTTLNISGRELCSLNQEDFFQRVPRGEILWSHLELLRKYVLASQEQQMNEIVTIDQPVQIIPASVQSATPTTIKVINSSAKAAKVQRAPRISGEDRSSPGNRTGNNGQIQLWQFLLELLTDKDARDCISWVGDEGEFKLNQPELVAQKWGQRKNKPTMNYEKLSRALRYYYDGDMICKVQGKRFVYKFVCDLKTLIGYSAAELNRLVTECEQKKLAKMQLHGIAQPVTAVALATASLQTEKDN
The conditions noted are these: protein: recombinant; tags: N-terminal GST; dsDNA, one strand shown. The method in brief: as §1

In a further experiment the target is T4, ERG (Homo sapiens, UniProt P11308 1-479).
T4 sequence: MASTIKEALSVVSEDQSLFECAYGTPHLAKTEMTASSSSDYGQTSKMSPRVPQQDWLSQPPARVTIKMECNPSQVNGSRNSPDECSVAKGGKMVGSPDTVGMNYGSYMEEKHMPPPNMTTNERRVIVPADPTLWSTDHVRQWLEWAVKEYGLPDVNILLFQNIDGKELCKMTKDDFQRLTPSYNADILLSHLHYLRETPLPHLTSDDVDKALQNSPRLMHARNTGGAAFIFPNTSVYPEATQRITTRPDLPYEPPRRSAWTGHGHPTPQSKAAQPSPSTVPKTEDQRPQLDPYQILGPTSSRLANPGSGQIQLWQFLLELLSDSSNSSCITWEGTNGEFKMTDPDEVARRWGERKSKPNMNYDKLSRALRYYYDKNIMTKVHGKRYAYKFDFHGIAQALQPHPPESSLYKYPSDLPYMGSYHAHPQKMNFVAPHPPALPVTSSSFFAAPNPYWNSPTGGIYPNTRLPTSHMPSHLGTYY
The settings on record: protein: recombinant; tags: N-terminal GST; dsDNA, one strand shown. The method in brief: as §1

Another experiment deals with ELF1 (Homo sapiens, UniProt P32519 1-619). The conditions noted are these: protein: recombinant; tags: N-terminal GST; dsDNA, one strand shown. The method in brief:
as §1

Another experiment addresses T5, EHF (Homo sapiens, UniProt Q9NZC4 1-300).
T5 sequence: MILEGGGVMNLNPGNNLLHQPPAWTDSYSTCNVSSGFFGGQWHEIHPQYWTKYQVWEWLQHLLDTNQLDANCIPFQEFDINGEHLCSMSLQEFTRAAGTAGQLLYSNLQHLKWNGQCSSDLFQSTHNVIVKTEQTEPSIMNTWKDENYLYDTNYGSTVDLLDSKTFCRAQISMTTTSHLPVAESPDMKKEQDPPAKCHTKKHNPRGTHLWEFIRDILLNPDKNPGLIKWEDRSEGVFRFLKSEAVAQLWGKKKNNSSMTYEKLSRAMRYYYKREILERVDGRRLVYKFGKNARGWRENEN
The conditions noted are these: protein: recombinant; tags: N-terminal GST; dsDNA, one strand shown. Put shortly:
as §1

The next experiment has as its target SPI1 (Homo sapiens, UniProt P17947 1-270). The settings on record: protein: recombinant; tags: N-terminal GST; dsDNA, one strand shown. The method in brief:
as §1

In another experiment the target is SPIB (Homo sapiens, UniProt Q01892 1-262). The settings on record: protein: recombinant; tags: N-terminal GST; dsDNA, one strand shown. Put shortly: as §1
The next experiment has as its target T6, ELK3 (Homo sapiens, UniProt P41970 1-407).
T6 sequence: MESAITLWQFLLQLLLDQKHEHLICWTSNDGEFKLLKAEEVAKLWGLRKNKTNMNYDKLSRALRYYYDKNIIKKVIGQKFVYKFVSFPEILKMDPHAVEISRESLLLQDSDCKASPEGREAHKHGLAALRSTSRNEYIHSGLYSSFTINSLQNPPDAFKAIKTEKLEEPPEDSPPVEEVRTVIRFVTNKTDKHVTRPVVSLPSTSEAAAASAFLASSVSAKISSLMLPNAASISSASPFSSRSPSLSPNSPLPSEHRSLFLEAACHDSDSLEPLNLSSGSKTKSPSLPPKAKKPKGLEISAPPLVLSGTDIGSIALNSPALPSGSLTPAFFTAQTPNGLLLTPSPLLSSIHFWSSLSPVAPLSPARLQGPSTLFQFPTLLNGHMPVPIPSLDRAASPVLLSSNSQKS
The settings on record: protein: recombinant; tags: N-terminal GST; dsDNA, one strand shown. The method in brief: as §1

For the next experiment, the target named is T7, FEV (Homo sapiens, UniProt Q99581 1-238).
T7 sequence: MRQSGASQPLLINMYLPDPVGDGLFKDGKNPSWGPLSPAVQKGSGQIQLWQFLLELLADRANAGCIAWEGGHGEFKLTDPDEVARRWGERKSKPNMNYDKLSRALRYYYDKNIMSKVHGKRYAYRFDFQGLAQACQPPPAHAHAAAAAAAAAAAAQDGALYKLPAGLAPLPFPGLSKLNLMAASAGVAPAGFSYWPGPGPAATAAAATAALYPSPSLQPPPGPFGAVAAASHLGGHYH
The conditions noted are these: protein: recombinant; tags: N-terminal GST; dsDNA, one strand shown. The method in brief: as §1

The target of another experiment is ETV5 (Homo sapiens, UniProt P41161 1-510). The settings on record: protein: recombinant; tags: N-terminal GST; dsDNA, one strand shown. The method in brief:
as §1

For the next experiment, the target named is HSF1 (Homo sapiens, UniProt Q00613 1-529). The conditions noted are these: protein: recombinant; tags: N-terminal GST; chain copies: 3; dsDNA, one strand shown. The method in brief: as §1
Another experiment concerns the target T8, SPIC (Homo sapiens, UniProt Q8N5J4 1-248).
T8 sequence: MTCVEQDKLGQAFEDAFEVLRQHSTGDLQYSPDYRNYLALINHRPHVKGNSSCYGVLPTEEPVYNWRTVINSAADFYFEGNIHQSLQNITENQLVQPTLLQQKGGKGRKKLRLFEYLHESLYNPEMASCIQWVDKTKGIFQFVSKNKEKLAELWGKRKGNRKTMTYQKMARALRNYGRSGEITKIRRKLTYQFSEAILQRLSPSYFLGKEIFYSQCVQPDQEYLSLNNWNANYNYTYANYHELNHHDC
The settings on record: protein: recombinant; tags: N-terminal GST; dsDNA, one strand shown. The method in brief:
as §1

In the next experiment the target is ELF4 (Homo sapiens, UniProt Q99607 1-663). The settings on record: protein: recombinant; tags: N-terminal GST; dsDNA, one strand shown. Put shortly:
as §1

A further experiment concerns the target T9, ELK4 (Homo sapiens, UniProt P28324-2 1-405).
T9 sequence: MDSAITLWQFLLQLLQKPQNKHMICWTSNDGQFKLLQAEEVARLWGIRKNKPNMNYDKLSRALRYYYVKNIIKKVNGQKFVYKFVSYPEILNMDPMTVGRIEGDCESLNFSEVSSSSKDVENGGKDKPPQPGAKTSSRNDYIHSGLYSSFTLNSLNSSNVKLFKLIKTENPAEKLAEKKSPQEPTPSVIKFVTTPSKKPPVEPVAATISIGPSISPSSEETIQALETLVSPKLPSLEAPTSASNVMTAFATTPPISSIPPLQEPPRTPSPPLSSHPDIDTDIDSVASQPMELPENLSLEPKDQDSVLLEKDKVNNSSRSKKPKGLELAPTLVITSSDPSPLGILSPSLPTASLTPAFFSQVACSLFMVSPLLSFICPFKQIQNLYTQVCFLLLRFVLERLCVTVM
The conditions noted are these: protein: recombinant; tags: N-terminal GST; dsDNA, one strand shown. The method in brief: as §1

In the next experiment the target is T10, ETV2 (Homo sapiens, UniProt O00321 1-342).
T10 sequence: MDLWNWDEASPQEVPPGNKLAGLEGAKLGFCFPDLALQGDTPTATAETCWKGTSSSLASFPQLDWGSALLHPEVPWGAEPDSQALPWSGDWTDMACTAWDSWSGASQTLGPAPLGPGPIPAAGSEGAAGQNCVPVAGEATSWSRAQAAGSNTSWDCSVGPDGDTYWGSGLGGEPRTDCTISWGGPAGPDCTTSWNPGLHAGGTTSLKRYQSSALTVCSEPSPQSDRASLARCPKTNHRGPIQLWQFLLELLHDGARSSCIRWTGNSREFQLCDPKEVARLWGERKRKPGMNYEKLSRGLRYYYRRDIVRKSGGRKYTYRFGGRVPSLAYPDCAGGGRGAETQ
The settings on record: protein: recombinant; tags: N-terminal GST; dsDNA, one strand shown. The method in brief: as §1

Another experiment addresses T11, ELF3 (Homo sapiens, UniProt P78545 1-371).
T11 sequence: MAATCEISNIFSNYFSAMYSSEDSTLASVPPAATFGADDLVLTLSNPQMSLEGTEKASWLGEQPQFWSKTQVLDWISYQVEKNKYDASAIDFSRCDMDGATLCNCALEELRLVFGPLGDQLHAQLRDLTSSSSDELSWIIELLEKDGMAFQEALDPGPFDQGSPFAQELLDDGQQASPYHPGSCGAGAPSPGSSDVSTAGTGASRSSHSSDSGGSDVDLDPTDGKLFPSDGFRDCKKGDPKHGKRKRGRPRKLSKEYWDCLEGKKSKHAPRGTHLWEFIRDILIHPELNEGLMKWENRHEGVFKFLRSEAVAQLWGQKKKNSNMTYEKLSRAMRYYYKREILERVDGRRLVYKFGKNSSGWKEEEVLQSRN
The settings on record: protein: recombinant; tags: N-terminal GST; dsDNA, one strand shown. Put shortly:
as §1

The target of the next experiment is CRX (Homo sapiens, UniProt O43186 1-299). The settings on record: protein: recombinant; tags: N-terminal GST; dsDNA, one strand shown. Put shortly:
as §1

The target of a further experiment is ETV1 (Homo sapiens, UniProt P50549 1-477). The settings on record: protein: recombinant; tags: N-terminal GST; dsDNA, one strand shown. The method in brief: as §1
ETV1, sequence (P50549 whole entry): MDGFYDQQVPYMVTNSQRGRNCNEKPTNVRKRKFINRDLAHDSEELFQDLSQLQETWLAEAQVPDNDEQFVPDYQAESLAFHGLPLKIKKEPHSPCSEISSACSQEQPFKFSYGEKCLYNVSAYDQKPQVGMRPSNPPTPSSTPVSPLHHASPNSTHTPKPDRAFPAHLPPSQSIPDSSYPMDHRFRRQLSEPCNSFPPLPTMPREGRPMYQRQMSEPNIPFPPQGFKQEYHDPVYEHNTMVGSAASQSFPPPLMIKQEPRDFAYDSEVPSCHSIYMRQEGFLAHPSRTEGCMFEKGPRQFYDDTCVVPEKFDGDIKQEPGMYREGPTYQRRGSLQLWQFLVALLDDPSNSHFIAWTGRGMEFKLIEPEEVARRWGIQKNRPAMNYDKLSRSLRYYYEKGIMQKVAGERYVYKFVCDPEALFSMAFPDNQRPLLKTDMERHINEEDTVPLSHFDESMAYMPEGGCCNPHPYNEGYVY

ELF4, sequence (Q99607 whole entry): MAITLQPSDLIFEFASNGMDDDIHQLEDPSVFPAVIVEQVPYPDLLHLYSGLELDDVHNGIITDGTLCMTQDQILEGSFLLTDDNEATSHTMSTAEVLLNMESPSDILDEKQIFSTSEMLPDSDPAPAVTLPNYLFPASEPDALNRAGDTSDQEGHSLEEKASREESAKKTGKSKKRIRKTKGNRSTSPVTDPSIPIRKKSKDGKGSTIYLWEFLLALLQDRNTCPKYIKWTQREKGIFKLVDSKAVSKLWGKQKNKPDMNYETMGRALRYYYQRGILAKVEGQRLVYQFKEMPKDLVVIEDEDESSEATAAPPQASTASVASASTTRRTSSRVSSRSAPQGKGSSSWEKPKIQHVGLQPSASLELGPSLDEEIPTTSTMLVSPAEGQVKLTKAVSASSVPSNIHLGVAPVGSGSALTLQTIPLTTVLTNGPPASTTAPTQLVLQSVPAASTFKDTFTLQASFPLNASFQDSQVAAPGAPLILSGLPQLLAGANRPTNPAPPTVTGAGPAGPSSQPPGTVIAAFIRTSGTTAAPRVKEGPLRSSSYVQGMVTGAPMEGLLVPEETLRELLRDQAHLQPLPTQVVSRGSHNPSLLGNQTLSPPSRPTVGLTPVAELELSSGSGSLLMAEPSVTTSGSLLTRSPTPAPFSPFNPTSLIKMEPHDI
ETV5, sequence (P41161 whole entry): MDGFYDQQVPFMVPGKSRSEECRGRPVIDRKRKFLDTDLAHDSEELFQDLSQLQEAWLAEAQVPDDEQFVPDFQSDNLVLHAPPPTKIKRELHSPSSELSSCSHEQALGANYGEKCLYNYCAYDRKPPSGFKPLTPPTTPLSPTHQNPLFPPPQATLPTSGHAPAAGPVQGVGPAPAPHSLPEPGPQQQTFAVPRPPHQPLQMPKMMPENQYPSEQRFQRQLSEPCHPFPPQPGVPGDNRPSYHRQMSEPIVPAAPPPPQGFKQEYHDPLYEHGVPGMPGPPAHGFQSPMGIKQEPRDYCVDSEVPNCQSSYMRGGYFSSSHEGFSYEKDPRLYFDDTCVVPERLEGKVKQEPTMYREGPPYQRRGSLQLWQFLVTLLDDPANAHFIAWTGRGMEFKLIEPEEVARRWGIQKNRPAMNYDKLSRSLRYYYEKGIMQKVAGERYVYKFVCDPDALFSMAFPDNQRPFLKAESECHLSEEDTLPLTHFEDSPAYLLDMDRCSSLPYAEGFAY
SPIB, sequence (Q01892 whole entry): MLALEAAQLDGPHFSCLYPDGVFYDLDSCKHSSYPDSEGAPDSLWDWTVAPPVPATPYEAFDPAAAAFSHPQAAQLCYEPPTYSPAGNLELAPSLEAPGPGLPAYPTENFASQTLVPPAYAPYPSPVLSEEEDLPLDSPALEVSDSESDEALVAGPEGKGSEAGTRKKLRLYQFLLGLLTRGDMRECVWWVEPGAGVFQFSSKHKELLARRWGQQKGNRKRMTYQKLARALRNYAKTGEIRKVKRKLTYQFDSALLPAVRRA
HSF1, sequence (Q00613 whole entry): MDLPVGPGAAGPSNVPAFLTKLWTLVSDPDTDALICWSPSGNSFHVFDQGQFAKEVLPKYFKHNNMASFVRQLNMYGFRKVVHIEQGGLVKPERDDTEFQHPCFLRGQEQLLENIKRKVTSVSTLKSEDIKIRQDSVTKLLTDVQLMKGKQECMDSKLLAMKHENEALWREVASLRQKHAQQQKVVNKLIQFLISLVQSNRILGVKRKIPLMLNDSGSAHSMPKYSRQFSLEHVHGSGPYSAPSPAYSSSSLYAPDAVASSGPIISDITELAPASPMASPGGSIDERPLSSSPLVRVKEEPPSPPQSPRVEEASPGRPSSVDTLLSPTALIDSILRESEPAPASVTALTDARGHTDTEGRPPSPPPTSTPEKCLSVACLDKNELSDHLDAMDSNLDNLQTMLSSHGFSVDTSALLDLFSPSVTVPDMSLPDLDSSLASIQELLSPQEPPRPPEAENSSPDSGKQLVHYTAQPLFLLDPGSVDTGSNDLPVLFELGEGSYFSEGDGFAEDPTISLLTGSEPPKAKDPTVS
CRX, sequence (O43186 whole entry): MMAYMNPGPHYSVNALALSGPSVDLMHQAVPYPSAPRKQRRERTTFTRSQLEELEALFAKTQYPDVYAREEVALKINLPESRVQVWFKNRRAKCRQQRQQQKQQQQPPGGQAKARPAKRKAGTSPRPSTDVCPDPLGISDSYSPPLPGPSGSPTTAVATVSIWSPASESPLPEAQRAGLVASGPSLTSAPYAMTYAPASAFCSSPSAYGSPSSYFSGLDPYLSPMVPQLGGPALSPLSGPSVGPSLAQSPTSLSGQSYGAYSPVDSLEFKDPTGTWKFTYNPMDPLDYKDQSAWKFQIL
ELF1, sequence (P32519 whole entry): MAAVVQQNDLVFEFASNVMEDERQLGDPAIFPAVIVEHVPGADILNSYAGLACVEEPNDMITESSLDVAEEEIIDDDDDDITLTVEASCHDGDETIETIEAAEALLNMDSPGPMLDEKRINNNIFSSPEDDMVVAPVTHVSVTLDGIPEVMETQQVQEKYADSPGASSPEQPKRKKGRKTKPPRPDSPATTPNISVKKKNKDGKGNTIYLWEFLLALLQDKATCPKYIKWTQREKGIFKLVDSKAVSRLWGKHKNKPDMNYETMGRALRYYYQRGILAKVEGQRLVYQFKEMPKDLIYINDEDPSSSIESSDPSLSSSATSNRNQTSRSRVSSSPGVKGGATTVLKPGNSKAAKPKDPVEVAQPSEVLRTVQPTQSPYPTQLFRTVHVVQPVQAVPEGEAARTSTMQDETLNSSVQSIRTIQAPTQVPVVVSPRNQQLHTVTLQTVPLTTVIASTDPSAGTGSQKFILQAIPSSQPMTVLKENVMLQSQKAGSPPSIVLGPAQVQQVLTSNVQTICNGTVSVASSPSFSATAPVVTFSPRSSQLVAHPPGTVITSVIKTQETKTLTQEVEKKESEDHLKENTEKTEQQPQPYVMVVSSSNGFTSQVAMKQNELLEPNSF

With AAACTT, the binding signal with FLI1 is 1.27 fold enrichment (6-mer frequency, TF over GST control); in the experiment with ELK1 it was 1.22 fold enrichment (6-mer frequency, TF over GST control); in the experiment with GABPA, 1.31 fold enrichment (6-mer frequency, TF over GST control); with ERG, 1.24 fold enrichment (6-mer frequency, TF over GST control); with ELF1, 1.24 fold enrichment (6-mer frequency, TF over GST control); in the experiment with EHF it was 1.31 fold enrichment (6-mer frequency, TF over GST control). Besides, the binding signal with SPI1 was 1.24 fold enrichment (6-mer frequency, TF over GST control); in the experiment with SPIB, 1.25 fold enrichment (6-mer frequency, TF over GST control); with ELK3, 1.3 fold enrichment (6-mer frequency, TF over GST control); with FEV, 1.3 fold enrichment (6-mer frequency, TF over GST control); with ETV5, 1.22 fold enrichment (6-mer frequency, TF over GST control); in the experiment with HSF1 it was 1.37 fold enrichment (6-mer frequency, TF over GST control). In addition, the binding signal was 1.36 fold enrichment (6-mer frequency, TF over GST control) with SPIC; 1.26 fold enrichment (6-mer frequency, TF over GST control) with ELF4; 1.23 fold enrichment (6-mer frequency, TF over GST control) with ELK4; 1.28 fold enrichment (6-mer frequency, TF over GST control) with ETV2; 1.13 fold enrichment (6-mer frequency, TF over GST control) with ELF3; 1.21 fold enrichment (6-mer frequency, TF over GST control) with CRX. In the experiment with ETV1, the binding signal is 1.27 fold enrichment (6-mer frequency, TF over GST control).

The values above are taken from article PMC7862700, “An all-to-all approach to the identification of sequence-specific readers for epigenetic DNA modifications on cytosine”.
